Experimental data from PubChem BioAssay AID602143 (Vanderbilt Specialized Chemistry Center, 2011).
“And” between values parts separate entries of the source, which are not always exact repeats. Equal entries are not always repeated. Unmarked numbers belong to inactive results. The source made the active and inactive calls. Cut-off read from the data, not from the text of the source: active = remaining activity below about 50%; inactive = the rest.

Molecular target: Phospholipase D2 (Homo sapiens) (UniProt O14939)
Experiment: cellular phospholipase D2 activity inhibition – cell-based, HEK293, single concentration (AID 602143);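 note: tested at 200 nM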
Settings: HEK293 cellular PLD2 activity, percent of control; stronger effect = lower value

Phospholipase D2 (Homo sapiens), sequence (O14939 whole entry, looked up): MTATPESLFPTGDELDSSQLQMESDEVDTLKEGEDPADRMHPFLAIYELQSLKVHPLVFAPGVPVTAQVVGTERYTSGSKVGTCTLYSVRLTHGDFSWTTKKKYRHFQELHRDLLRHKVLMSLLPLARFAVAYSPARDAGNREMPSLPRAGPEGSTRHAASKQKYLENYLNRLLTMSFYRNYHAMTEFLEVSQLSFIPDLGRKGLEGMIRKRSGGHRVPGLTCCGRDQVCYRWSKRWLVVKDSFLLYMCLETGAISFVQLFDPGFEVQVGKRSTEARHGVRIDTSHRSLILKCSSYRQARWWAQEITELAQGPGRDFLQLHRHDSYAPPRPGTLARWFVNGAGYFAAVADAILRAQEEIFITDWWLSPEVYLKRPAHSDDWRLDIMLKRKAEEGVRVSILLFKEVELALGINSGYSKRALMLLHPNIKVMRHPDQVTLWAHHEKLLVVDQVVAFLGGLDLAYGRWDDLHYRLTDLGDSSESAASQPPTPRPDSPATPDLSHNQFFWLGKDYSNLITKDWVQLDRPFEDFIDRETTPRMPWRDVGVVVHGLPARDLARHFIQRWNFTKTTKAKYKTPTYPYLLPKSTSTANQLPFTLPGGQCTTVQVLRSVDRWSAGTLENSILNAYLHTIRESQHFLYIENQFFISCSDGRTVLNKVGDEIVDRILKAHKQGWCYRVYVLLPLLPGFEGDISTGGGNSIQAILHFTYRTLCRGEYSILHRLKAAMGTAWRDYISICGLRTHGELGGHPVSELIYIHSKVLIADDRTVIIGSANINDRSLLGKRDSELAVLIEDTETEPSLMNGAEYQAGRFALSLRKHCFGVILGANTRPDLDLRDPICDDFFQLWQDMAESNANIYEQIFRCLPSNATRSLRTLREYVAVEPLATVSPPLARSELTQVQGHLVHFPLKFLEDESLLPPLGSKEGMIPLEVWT
Phospholipase D2 (Homo sapiens), sequence (O14939 whole entry, looked up): as above

Compound	remaining activity
O=C(NCCN1CCC2(CC1)C(=O)NCN2c1ccccc1)c1ccc2c(c1)C(=O)OC2=O	93.5%
O=C(c1cnc2ccccc2c1)N1CCCC1CN1CCC(n2c(=O)[nH]c3ccccc32)CC1 (stereo unspecified)	54.2%
CC(C)[C@@H](CN1CCC2(CC1)C(=O)NCN2c1ccccc1)NC(=O)c1cc2cc(F)ccc2[nH]1	57.1%
O=C(NCCN1CCC2(CC1)C(=O)NCN2c1cccc(F)c1)C1CCCCC1	91%
Nc1ccc(C(=O)NCCN2CCC3(CC2)C(=O)NCN3c2ccccc2)cc1OC(F)(F)F	97.3%
O=C(CCN1CCC2(CC1)C(=O)NCN2c1ccccc1)Nc1cnc2ccccc2c1	104%
O=C(NCCN1CCC2(CC1)C(=O)NCN2c1cccc(Cl)c1)c1ccc(F)cc1	65.4%
C[C@@H](CN1CCC2(CC1)C(=O)NCN2c1ccc(F)c(F)c1)NC(=O)c1ccc(F)cc1	23.6% (active)
O=C(NCCCN1CCC2(CC1)C(=O)NCN2c1ccccc1)c1ccc2ccccc2c1	98%
O=C(NCCN1CCC2(CC1)C(=O)NCN2c1cccc(F)c1)c1ccc(F)nc1	85.7%
O=C(NCCN1CCC2(CC1)C(=O)NCN2c1ccc(F)cc1)c1cc2cc(F)ccc2[nH]1	14.3% (active)
O=C(CN1CCC2(CC1)C(=O)NCN2c1ccccc1)c1ccccc1	106%
O=C(NCCN1CCC2(CC1)C(=O)NCN2c1ccc(F)c(F)c1)c1cc2cc(F)ccc2[nH]1	10.4% (active)
O=C(NCCN1CCC2(CC1)C(=O)NCN2c1ccccc1)c1cccc(Cl)n1	52.9%
O=C(NCCN1CCC2(CC1)C(=O)NCN2c1ccccc1)c1cc(=O)c2cc(Br)ccc2o1	122%
O=C(NCCN1CCC2(CC1)C(=O)NCN2c1ccccc1)c1ccc2c(c1)OCO2	90%
O=C(NCCN1CCC2(CC1)C(=O)NCN2c1ccc(F)cc1)c1cc2ccccc2[nH]1	8.73% (active)
O=C(NCCN1CCC2(CC1)C(=O)NCN2c1cccc(F)c1)c1cccc(F)c1	63.4%

Compound	remaining activity
CN(CCN1CCC2(CC1)C(=O)NCN2c1ccccc1)C(=O)c1ccc2ccccc2c1	95.2%
Cc1ccccc1C(=O)N(CCN1CCC2(CC1)C(=O)NCN2c1cccc(F)c1)C(=O)c1ccccc1C	106%
CC(C)[C@@H](CN1CCC2(CC1)C(=O)NCN2c1ccccc1)NC(=O)c1ccc2ccccc2c1	80.9%
C[C@@H](CN1CCC2(CC1)C(=O)NCN2c1ccc(F)c(F)c1)NC(=O)c1cc2cc(F)ccc2[nH]1	4.81% (active)
O=C(NCCN1CCC2(CC1)C(=O)NCN2c1ccccc1)C1C[C@H]1c1ccccc1 (stereo partly specified)	98.4%
C[C@H](CN1CCC2(CC1)C(=O)NCN2c1ccccc1)NC(=O)c1cc2cc(F)ccc2[nH]1	0% (active)
O=C(NCCN1CCC2(CC1)C(=O)NCN2c1cccc(F)c1)c1ccc(Cl)cc1Cl	92.4%
O=C(NCCN1CCC2(CC1)C(=O)NCN2c1cccc(Br)c1)c1ccc2ccccc2c1	47.8% (active)
O=C(NCCN1CCC2(CC1)C(=O)NCN2c1cccc(Cl)c1)c1cnc2ccccc2c1	45.2% (active)
CC(C)[C@@H](CN1CCC2(CC1)C(=O)NCN2c1ccccc1)NC(=O)c1ccc(F)cc1	74.9%
O=C(NCCN1CCC2(CC1)C(=O)NCN2c1ccc(F)cc1)c1ccc2ccccc2c1	34.3% (active)
C[C@@H](CN1CCC2(CC1)C(=O)NCN2c1ccc(F)c(F)c1)NC(=O)c1cnc2ccccc2c1	7.28% (active)
O=C(NCCN1CCC2(CC1)C(=O)NCN2c1ccccc1)c1ncc[nH]1	113%
O=C(NCCN1CCC2(CC1)C(=O)NCN2c1ccccc1)C1CCc2ccccc2C1 (stereo unspecified)	50.3% and 75.3%
O=C(NCCN1CCC2(CC1)C(=O)NCN2c1ccccc1)c1cc(Br)c(Br)o1	77.1%
O=C(c1cnc2ccccc2c1)N1CC(N2CCC(n3c(=O)[nH]c4cc(Br)ccc43)CC2)C1	99.7%
CCCCOc1ccc(C(=O)NCCN2CCC3(CC2)C(=O)NCN3c2cccc(F)c2)cc1	95.2%
O=C(COCc1ccccc1)NCCN1CCC2(CC1)C(=O)NCN2c1cccc(F)c1	86.7%
